Test results published in article PMC7862700, “An all-to-all approach to the identification of sequence-specific readers for epigenetic DNA modifications on cytosine”.

Legend:
Assay in all cases: DAPPL (digital affinity profiling via proximity ligation, sequencing); 10 mM Tris-HCl pH 7.5, 50 mM NaCl, 1 mM DTT, 4% glycerol, room temperature, 30 min; GST-TFs on glutathione beads, 16-mer random dsDNA library, 0.1% formaldehyde crosslink after washing; high values mean tight binding
Settings in all cases: protein: recombinant; tags: N-terminal GST; dsDNA, one strand shown
[1] = biological target: T1, ERF (Homo sapiens, UniProt P50548 1-548)
T1 sequence: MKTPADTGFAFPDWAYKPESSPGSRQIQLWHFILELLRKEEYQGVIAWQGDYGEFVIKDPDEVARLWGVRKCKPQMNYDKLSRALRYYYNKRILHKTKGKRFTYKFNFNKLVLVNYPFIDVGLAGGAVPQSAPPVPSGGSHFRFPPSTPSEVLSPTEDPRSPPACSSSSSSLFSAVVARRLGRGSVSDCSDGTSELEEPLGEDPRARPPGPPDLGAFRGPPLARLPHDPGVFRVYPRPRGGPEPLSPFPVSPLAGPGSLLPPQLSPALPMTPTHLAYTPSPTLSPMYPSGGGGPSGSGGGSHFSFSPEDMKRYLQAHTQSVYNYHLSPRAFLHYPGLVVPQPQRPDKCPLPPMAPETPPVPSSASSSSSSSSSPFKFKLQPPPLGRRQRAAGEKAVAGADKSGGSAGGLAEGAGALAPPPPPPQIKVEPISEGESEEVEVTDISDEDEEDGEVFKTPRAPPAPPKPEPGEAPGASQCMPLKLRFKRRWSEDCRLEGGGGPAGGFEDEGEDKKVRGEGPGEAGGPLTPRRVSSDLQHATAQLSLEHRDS
Procedure, shortened: (§1)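 Human transcription factors carrying a GST fusion were produced in yeast, bound to glutathione beads, tagged with DNA barcodes and pooled together with a tag-only sample. Each pool was held with 200 nmole of a random double-stranded 16-mer DNA library in Tris/NaCl/DTT/glycerol buffer for 30 min at room temperature, then washed, crosslinked in 0.1% formaldehyde, proximity-ligated with BsaI/T4 ligase (1 h, 37 °C), PCR-amplified and sequenced on an Illumina NextSeq500. Binding signal is the read frequency of each hexamer for a given factor divided by its frequency in the tag-only sample.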

[2] = biological target: T2, ETV3L (Homo sapiens, UniProt Q6ZN32 1-361)
T2 sequence: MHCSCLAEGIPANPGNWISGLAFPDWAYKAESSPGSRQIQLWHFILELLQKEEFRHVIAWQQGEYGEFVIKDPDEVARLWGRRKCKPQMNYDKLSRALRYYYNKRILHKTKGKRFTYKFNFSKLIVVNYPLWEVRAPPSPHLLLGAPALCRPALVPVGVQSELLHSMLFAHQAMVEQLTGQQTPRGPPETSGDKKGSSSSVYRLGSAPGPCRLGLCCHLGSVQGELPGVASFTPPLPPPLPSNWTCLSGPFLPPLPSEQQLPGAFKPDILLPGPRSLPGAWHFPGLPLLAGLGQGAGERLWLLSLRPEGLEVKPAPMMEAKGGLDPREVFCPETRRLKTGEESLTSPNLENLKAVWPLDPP
Procedure, shortened: as §1

[3] = biological target: T3, ETS2 (Homo sapiens, UniProt P15036 1-469)
T3 sequence: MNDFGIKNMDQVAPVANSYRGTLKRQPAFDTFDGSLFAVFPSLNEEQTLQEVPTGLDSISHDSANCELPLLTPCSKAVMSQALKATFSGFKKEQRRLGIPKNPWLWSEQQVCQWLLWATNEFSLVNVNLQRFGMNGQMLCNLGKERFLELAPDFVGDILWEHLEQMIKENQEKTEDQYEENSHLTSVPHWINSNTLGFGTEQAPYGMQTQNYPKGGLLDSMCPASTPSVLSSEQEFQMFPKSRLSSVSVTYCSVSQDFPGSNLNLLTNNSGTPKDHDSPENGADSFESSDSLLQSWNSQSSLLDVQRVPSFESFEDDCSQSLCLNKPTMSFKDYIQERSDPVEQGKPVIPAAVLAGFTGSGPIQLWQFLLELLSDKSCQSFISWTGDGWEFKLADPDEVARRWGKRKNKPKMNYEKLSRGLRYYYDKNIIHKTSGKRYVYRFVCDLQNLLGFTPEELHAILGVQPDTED
Procedure, shortened: as §1

[4] = biological target: T4, SPDEF (Homo sapiens, UniProt O95238 1-335)
T4 sequence: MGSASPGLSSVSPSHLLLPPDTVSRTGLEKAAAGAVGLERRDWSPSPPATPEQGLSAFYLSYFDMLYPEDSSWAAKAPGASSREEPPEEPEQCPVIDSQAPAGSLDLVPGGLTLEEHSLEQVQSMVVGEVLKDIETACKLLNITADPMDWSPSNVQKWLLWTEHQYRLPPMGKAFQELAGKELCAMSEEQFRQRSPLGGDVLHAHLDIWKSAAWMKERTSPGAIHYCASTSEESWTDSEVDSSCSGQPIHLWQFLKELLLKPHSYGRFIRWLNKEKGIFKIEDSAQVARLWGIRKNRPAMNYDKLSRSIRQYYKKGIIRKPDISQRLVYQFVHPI
Procedure, shortened: as §1

[5] = biological target: T5, ETV7 (Homo sapiens, UniProt Q9Y603 1-341)
T5 sequence: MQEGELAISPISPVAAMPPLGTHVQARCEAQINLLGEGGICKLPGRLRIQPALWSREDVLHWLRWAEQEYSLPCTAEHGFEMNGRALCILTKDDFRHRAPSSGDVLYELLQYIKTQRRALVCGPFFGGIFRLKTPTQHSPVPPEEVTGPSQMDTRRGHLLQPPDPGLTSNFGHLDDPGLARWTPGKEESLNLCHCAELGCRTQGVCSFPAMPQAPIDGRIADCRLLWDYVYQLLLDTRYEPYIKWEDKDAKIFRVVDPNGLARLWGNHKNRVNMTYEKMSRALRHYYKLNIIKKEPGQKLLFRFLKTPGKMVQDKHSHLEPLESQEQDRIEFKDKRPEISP
Procedure, shortened: as §1

[6] = biological target: T6, ELF5 (Homo sapiens, UniProt Q9UKW6-2 1-255)
T6 sequence: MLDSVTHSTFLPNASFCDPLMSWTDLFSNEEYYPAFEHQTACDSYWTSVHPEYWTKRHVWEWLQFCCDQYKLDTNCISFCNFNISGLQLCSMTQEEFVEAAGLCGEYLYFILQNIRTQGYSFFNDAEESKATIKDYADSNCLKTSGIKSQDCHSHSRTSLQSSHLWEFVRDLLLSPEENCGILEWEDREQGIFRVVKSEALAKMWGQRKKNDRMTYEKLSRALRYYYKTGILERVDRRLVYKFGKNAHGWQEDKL
Procedure, shortened: as §1

[7] = biological target: T7, ETV3 (Homo sapiens, UniProt P41162-2 1-143)
T7 sequence: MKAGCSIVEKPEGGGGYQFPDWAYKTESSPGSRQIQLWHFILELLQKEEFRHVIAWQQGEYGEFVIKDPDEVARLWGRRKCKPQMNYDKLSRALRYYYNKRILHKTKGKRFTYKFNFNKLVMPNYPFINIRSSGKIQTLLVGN
Procedure, shortened: as §1

[8] = biological target: ETV6 (Homo sapiens, UniProt P41212 1-452)
Procedure, shortened: as §1

Sequence of ETV6 (P41212 whole entry): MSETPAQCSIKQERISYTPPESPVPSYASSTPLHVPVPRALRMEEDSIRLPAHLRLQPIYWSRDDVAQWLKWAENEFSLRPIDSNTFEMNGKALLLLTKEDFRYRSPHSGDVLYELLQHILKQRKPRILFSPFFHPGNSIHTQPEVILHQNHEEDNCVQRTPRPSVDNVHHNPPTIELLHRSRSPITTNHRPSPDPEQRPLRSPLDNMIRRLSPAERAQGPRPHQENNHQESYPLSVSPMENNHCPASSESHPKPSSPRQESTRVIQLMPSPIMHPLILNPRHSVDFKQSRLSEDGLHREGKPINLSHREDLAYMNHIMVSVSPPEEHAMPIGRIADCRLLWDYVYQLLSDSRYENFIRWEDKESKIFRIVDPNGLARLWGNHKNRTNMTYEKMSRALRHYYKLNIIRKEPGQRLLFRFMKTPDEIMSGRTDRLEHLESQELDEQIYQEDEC

Sequence	binding signal [1]	binding signal [2]	binding signal [3]	binding signal [4]	binding signal [5]	binding signal [6]	binding signal [7]	binding signal [8]
TTTCGG	1.17 fold enrichment (6-mer frequency, TF over GST control)	1.22 fold enrichment (6-mer frequency, TF over GST control)	1.24 fold enrichment (6-mer frequency, TF over GST control)	1.21 fold enrichment (6-mer frequency, TF over GST control)	1.28 fold enrichment (6-mer frequency, TF over GST control)	1.21 fold enrichment (6-mer frequency, TF over GST control)	1.16 fold enrichment (6-mer frequency, TF over GST control)	1.19 fold enrichment (6-mer frequency, TF over GST control)
TTACTT	1.49 fold enrichment (6-mer frequency, TF over GST control)	1.37 fold enrichment (6-mer frequency, TF over GST control)	1.48 fold enrichment (6-mer frequency, TF over GST control)	1.45 fold enrichment (6-mer frequency, TF over GST control)	1.43 fold enrichment (6-mer frequency, TF over GST control)	1.54 fold enrichment (6-mer frequency, TF over GST control)	1.58 fold enrichment (6-mer frequency, TF over GST control)	1.62 fold enrichment (6-mer frequency, TF over GST control)
CTACCT	1.74 fold enrichment (6-mer frequency, TF over GST control)	1.53 fold enrichment (6-mer frequency, TF over GST control)	1.45 fold enrichment (6-mer frequency, TF over GST control)	1.45 fold enrichment (6-mer frequency, TF over GST control)	1.22 fold enrichment (6-mer frequency, TF over GST control)	1.59 fold enrichment (6-mer frequency, TF over GST control)	1.44 fold enrichment (6-mer frequency, TF over GST control)	1.51 fold enrichment (6-mer frequency, TF over GST control)
AACTAC	1.54 fold enrichment (6-mer frequency, TF over GST control)	1.44 fold enrichment (6-mer frequency, TF over GST control)	1.42 fold enrichment (6-mer frequency, TF over GST control)	1.48 fold enrichment (6-mer frequency, TF over GST control)	1.39 fold enrichment (6-mer frequency, TF over GST control)	1.5 fold enrichment (6-mer frequency, TF over GST control)	1.45 fold enrichment (6-mer frequency, TF over GST control)	1.51 fold enrichment (6-mer frequency, TF over GST control)
CTACCA	1.26 fold enrichment (6-mer frequency, TF over GST control)	1.21 fold enrichment (6-mer frequency, TF over GST control)	1.26 fold enrichment (6-mer frequency, TF over GST control)	1.23 fold enrichment (6-mer frequency, TF over GST control)	1.29 fold enrichment (6-mer frequency, TF over GST control)	1.26 fold enrichment (6-mer frequency, TF over GST control)	1.21 fold enrichment (6-mer frequency, TF over GST control)	1.26 fold enrichment (6-mer frequency, TF over GST control)
TTCACG	1.44 fold enrichment (6-mer frequency, TF over GST control)	1.32 fold enrichment (6-mer frequency, TF over GST control)	1.34 fold enrichment (6-mer frequency, TF over GST control)	1.34 fold enrichment (6-mer frequency, TF over GST control)	1.43 fold enrichment (6-mer frequency, TF over GST control)	1.38 fold enrichment (6-mer frequency, TF over GST control)	1.35 fold enrichment (6-mer frequency, TF over GST control)	1.43 fold enrichment (6-mer frequency, TF over GST control)
CTCTAG	1.31 fold enrichment (6-mer frequency, TF over GST control)	1.28 fold enrichment (6-mer frequency, TF over GST control)	1.26 fold enrichment (6-mer frequency, TF over GST control)	1.24 fold enrichment (6-mer frequency, TF over GST control)	1.27 fold enrichment (6-mer frequency, TF over GST control)	1.22 fold enrichment (6-mer frequency, TF over GST control)	1.4 fold enrichment (6-mer frequency, TF over GST control)	1.34 fold enrichment (6-mer frequency, TF over GST control)
AGCCTT	1.21 fold enrichment (6-mer frequency, TF over GST control)	1.11 fold enrichment (6-mer frequency, TF over GST control)	1.07 fold enrichment (6-mer frequency, TF over GST control)	1.02 fold enrichment (6-mer frequency, TF over GST control)	1.1 fold enrichment (6-mer frequency, TF over GST control)	1.1 fold enrichment (6-mer frequency, TF over GST control)	1.18 fold enrichment (6-mer frequency, TF over GST control)	1.08 fold enrichment (6-mer frequency, TF over GST control)
CATATT	1.32 fold enrichment (6-mer frequency, TF over GST control)	1.29 fold enrichment (6-mer frequency, TF over GST control)	1.22 fold enrichment (6-mer frequency, TF over GST control)	1.24 fold enrichment (6-mer frequency, TF over GST control)	1.19 fold enrichment (6-mer frequency, TF over GST control)	1.23 fold enrichment (6-mer frequency, TF over GST control)	1.24 fold enrichment (6-mer frequency, TF over GST control)	1.25 fold enrichment (6-mer frequency, TF over GST control)
CTTCGC	1.61 fold enrichment (6-mer frequency, TF over GST control)	1.45 fold enrichment (6-mer frequency, TF over GST control)	1.42 fold enrichment (6-mer frequency, TF over GST control)	1.54 fold enrichment (6-mer frequency, TF over GST control)	1.38 fold enrichment (6-mer frequency, TF over GST control)	1.34 fold enrichment (6-mer frequency, TF over GST control)	1.43 fold enrichment (6-mer frequency, TF over GST control)	1.34 fold enrichment (6-mer frequency, TF over GST control)
TCTTGC	1.4 fold enrichment (6-mer frequency, TF over GST control)	1.36 fold enrichment (6-mer frequency, TF over GST control)	1.35 fold enrichment (6-mer frequency, TF over GST control)	1.33 fold enrichment (6-mer frequency, TF over GST control)	1.38 fold enrichment (6-mer frequency, TF over GST control)	1.34 fold enrichment (6-mer frequency, TF over GST control)	1.47 fold enrichment (6-mer frequency, TF over GST control)	1.18 fold enrichment (6-mer frequency, TF over GST control)
GATCCT	1.3 fold enrichment (6-mer frequency, TF over GST control)	1.21 fold enrichment (6-mer frequency, TF over GST control)	1.32 fold enrichment (6-mer frequency, TF over GST control)	1.84 fold enrichment (6-mer frequency, TF over GST control)	1.2 fold enrichment (6-mer frequency, TF over GST control)	1.29 fold enrichment (6-mer frequency, TF over GST control)	1.25 fold enrichment (6-mer frequency, TF over GST control)	1.28 fold enrichment (6-mer frequency, TF over GST control)
ACTTTT	1.26 fold enrichment (6-mer frequency, TF over GST control)	1.25 fold enrichment (6-mer frequency, TF over GST control)	1.25 fold enrichment (6-mer frequency, TF over GST control)	1.25 fold enrichment (6-mer frequency, TF over GST control)	1.36 fold enrichment (6-mer frequency, TF over GST control)	1.26 fold enrichment (6-mer frequency, TF over GST control)	1.31 fold enrichment (6-mer frequency, TF over GST control)	1.34 fold enrichment (6-mer frequency, TF over GST control)
CGGCTC	1.36 fold enrichment (6-mer frequency, TF over GST control)	1.27 fold enrichment (6-mer frequency, TF over GST control)	1.23 fold enrichment (6-mer frequency, TF over GST control)	1.42 fold enrichment (6-mer frequency, TF over GST control)	1.25 fold enrichment (6-mer frequency, TF over GST control)	1.27 fold enrichment (6-mer frequency, TF over GST control)	1.29 fold enrichment (6-mer frequency, TF over GST control)	1.23 fold enrichment (6-mer frequency, TF over GST control)
TTGTAT	1.28 fold enrichment (6-mer frequency, TF over GST control)	1.37 fold enrichment (6-mer frequency, TF over GST control)	1.4 fold enrichment (6-mer frequency, TF over GST control)	1.41 fold enrichment (6-mer frequency, TF over GST control)	1.21 fold enrichment (6-mer frequency, TF over GST control)	1.35 fold enrichment (6-mer frequency, TF over GST control)	1.41 fold enrichment (6-mer frequency, TF over GST control)	1.25 fold enrichment (6-mer frequency, TF over GST control)
